Laboratory results published in ChEMBL document CHEMBL1201862, “PubChem BioAssay data set” (2004).
In all, about 400,000 compounds went through this assay and about 2,100 (0.53%) were called active. Inconclusive results (about 14%) are left out. How the calls were made is not given here. This excerpt belongs to a sample that is enriched for actives.

These molecules were tested against Ataxin-2 (Homo sapiens) (UniProt Q99700) (assay: qHTS for Inhibitors of ATXN expression.).
Format: functional

Chain of Ataxin-2 (Homo sapiens) (Q99700 whole entry): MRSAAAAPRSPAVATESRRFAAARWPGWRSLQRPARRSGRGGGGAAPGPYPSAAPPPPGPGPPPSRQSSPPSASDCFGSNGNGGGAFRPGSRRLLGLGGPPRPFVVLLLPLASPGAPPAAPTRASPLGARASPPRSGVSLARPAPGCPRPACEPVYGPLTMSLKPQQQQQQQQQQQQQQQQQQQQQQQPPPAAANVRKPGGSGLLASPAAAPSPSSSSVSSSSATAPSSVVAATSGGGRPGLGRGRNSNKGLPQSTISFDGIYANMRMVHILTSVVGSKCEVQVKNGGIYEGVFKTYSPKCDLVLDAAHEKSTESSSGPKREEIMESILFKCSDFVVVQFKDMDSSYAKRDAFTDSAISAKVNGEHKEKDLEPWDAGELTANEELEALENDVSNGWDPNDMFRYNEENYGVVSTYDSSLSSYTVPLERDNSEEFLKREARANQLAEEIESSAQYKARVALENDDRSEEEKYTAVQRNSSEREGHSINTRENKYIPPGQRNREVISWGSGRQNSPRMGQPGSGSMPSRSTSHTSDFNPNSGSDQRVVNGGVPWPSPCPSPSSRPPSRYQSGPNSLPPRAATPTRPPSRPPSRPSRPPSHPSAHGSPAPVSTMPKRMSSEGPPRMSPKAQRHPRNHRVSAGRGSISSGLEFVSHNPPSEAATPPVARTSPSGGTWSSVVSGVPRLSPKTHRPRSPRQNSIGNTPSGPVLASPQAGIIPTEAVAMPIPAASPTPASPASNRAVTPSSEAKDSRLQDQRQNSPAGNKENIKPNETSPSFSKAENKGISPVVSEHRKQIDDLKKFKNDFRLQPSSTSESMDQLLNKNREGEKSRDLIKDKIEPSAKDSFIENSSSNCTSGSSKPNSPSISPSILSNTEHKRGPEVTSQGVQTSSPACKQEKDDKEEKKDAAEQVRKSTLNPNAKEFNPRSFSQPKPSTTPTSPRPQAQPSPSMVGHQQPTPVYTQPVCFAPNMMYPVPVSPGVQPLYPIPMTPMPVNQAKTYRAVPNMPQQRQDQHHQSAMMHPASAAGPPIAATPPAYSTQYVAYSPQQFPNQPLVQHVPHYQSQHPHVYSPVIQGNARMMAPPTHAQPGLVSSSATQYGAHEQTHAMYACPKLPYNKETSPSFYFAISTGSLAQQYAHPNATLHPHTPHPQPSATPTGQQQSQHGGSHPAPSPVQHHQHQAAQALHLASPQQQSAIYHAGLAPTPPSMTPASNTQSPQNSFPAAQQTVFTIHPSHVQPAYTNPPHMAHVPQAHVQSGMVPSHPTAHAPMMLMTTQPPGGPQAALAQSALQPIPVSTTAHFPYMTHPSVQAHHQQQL

SMILES	Potency
COc1ccc(-c2cc(C(F)(F)F)c3c(N)c(C(=O)NCCSC)sc3n2)cc1	inactive
CC(C)(C)NCC(O)CON=C1c2ccccc2-c2ccccc21 (stereo unspecified)	inactive
O=[N+]([O-])c1ccc(/C=[N+](\[O-])[C@@H]2CCCC[C@@H]2/[N+]([O-])=C/c2ccc([N+](=O)[O-])o2)o1	42.3 µM (active)
C/N=c1\scc(C)n1/N=C/c1cc(Br)c(O)c(Br)c1	inactive
CCO[C@H]1OC(C(=O)N2CCN(Cc3ccc4c(c3)OCO4)CC2)=C[C@@H](c2ccc(C(F)(F)F)cc2)[C@@H]1CCCO	35.5 µM (active)
O=C1OCCN1C(=O)[C@H]1[C@H](c2ccccc2)C(c2cccc(Cl)c2)=NN1c1ccccc1	inactive
O=C(NNC(=O)c1cc(-c2cccnc2)nc2ccccc12)Nc1ccc(Cl)cc1	inactive
COc1ccc(-c2c(C)c3ccc(O)c(CN4CCOCC4)c3oc2=O)cc1OC	inactive
COc1cc2nc(/C=C/c3cc(OC)c(OC)c(OC)c3)sc2cc1SC	inactive
O=C(NCCc1ccc(F)cc1)c1cccc2c1C(=O)c1ccc(N3CCC(Cc4ccccc4)CC3)cc1S2(=O)=O	inactive
COc1ccc(OC)c(Nc2nc(-c3ccccc3O)nc3ccccc23)c1	inactive
Cc1cc(O)nc2nc3ccccc3n12	inactive
CC(=O)NC1=NC(=O)/C(=C/c2cc(C)n(-c3cccc(C(=O)O)c3)c2C)S1	inactive
O=C(Nc1cc[n+](-c2nc3ccccc3nc2[N-]S(=O)(=O)c2ccc(Cl)cc2)cc1)c1cccs1	inactive
CC(=O)Nc1cc(-c2ccc(N3CCN(C)CC3)cc2)cn2c(-c3ccc(F)cc3)cnc12	35.5 µM (active)
CCOC(=O)c1c(NC(=O)c2ccc(S(=O)(=O)N3CCCC(C)C3)cc2)sc2c1CC(C)(C)NC2(C)C (stereo unspecified)	inactive
COc1ccc(C2CC(c3ccc(Cl)cc3)=NN2c2ccc(S(N)(=O)=O)cc2)cc1 (stereo unspecified)	inactive
COc1ccc(NC(=O)c2ccc(NC(=O)CN3CCN(c4ccc(O)cc4)CC3)cc2)cc1	31.6 µM (active)
COc1ccc2cc(-c3nc(Cl)c4c5c(sc4n3)CCCC5)c(=O)oc2c1	inactive
Cc1cccc(C2=NN(c3ccccc3)[C@@H](C(=O)N3CCOC3=O)[C@@H]2c2ccc(Cl)cc2)c1	inactive
O=C(Oc1ccc2ccc(=O)oc2c1)c1ccccc1	inactive
C/C(=N\NC(=O)c1nc2ccccn2c1C)c1cc2ccccc2o1	inactive

SMILES	Potency
COc1ccc(C(=O)c2sc3nc(C)cc(-c4cccs4)c3c2N)cc1	inactive
O=C(CN1CCCc2ccccc21)Nc1ccccc1[N+](=O)[O-]	inactive
Clc1ccccc1N1CCN(Cc2ccco2)CC1	inactive
COc1ccccc1[C@H]1C(c2ccccc2)=NN(c2ccccc2)[C@@H]1CO	inactive
COc1cc(OC)c(NC(=O)C(C)n2nc(-c3ccc(C)c(C)c3)ccc2=O)cc1Cl (stereo unspecified)	35.5 µM (active)
CCS(=O)(=O)c1ncc(Cl)c(C(=O)Nc2ccccc2OC)n1	35.5 µM (active)
O=C(c1cnn(-c2ccccc2)c1)c1cc(F)ccc1O	inactive
C=CCn1c(=N)c(C(=O)NCCCOC)cc2c(=O)n3ccccc3nc21	inactive
CCCCCCN1C[C@@H](n2cc(-c3ccc(F)cc3)nn2)[C@H](O)C[C@@H]1c1ccc(OC)cc1	35.5 µM (active)
O=C(CSC1=NCCN1)NC(c1ccccc1)c1ccccc1	inactive
Cc1cc(C(=O)N/N=C/c2cc(Br)ccc2OC(=O)c2ccccc2Cl)[nH]n1	inactive
COc1cc(/C=C/C(=O)Nc2ccc(S(=O)(=O)Nc3onc(C)c3C)cc2)cc(OC)c1OC	inactive
CCCc1nnc(NC(=O)c2nc(S(=O)(=O)Cc3cccc(C)c3)ncc2Cl)s1	35.5 µM (active)
O=C(N/N=C/c1c(O)ccc2ccccc12)c1cccc(C(F)(F)F)c1	inactive
Sc1nnc(-c2ccccc2)n1/N=C/c1cccc(Cl)c1	inactive
CCO/C=C1/C(=O)N(c2ccccc2OC)C(=O)c2ccccc21	inactive
COc1ccc(-c2oc3ccccc3c(=O)c2OC(C)=O)cc1	inactive
CCCC[n+]1c2ccccc2cc2ccccc21	inactive
O=C(NCCO)c1cc2cc(Cl)cc(Cl)c2oc1=O	inactive
COc1cc2ccc(=O)oc2cc1O	inactive
O=C(Nc1ccc(N2CCOCC2)cc1)c1cccc(S(=O)(=O)N2CCCCCC2)c1	inactive
CC(C)(C)C(=O)NC(=S)NNC(=O)c1sc2ccccc2c1Cl	31.6 µM (active)

SMILES	Potency
CCOC(=O)C1CCCN(CC(=O)Nc2nc(-c3ccccc3)cs2)C1 (stereo unspecified)	inactive
Nc1ccccc1SC(CC(=O)c1ccccc1)c1cccc([N+](=O)[O-])c1 (stereo unspecified)	2.82 µM (active)
COCCCn1/c(=N/C(=O)c2ccccc2)c(C#N)cc2c(=O)n3cccc(C)c3nc21	inactive
COC(=O)/C=C/c1sc2nc(C)cc(C)c2c1/N=C/N(C)C	inactive
COc1ccc(C(=O)COC(=O)/C=C/c2ccco2)cc1F	inactive
Cc1sc(Cc2nc(O)cs2)nc1-c1ccccc1	inactive
CC(C)C[C@H]1CNC(=S)N1C[C@H]1CCCN1C[C@H](CC(C)C)N1C[C@H](Cc2ccc(O)cc2)N(CC2CCCCC2)C1=S	35.5 µM (active)
COc1ccc(CSc2ncnc3sccc23)cc1F	inactive
O=C1c2ccc([N+](=O)[O-])cc2C(=O)N1c1ccc(Cl)cn1	inactive
Cc1cc(=O)n2c(n1)SCOC2	inactive
CC1CCCc2sc3ncn(N)c(=N)c3c21 (stereo unspecified)	inactive
Cc1ccc(C)c(CSc2cn(CCNC(=O)c3cccs3)c3ccccc23)c1	31.6 µM (active)
Cc1ccc(-c2nc3ncccc3o2)cc1N	inactive
CCN1C(=O)c2cccc3c(S(=O)(=O)NC(Cc4ccccc4)C(=O)O)ccc1c23 (stereo unspecified)	inactive
Cc1cc(C(F)(F)F)c2c(N)c(C(=O)Nc3cc(C)on3)sc2n1	inactive
N#C/C(=C\Nc1ccc2c[nH]nc2c1)c1nc(-c2ccc(Cl)cc2)cs1	inactive
COc1ccccc1NC(=O)c1c(C)nn(-c2ccccc2)c1Cl	inactive
Cc1cc2cc(C#N)c(NCCN=C(S)NCCCN3CCOCC3)nc2cc1C	inactive
O=C(OCCOc1ccccc1Cl)c1cc(S(=O)(=O)N2CCCCC2)ccc1N1CCOCC1	inactive
CCCCCCn1c(=O)n2n(c1=O)C[C@]1(OC(=O)NCC3CCCCC3)CN(S(=O)(=O)c3ccc(C)cc3)C[C@]1(O)C2	31.6 µM (active)
CCC1=NN(C(=O)c2ccccc2O)C(O)(c2ccccc2)C1 (stereo unspecified)	25.1 µM (active)
NC(=O)CC(NC(=O)Cc1cccc2ccccc12)c1ccc(NCCOc2ccccc2)c([N+](=O)[O-])c1 (stereo unspecified)	17.8 µM (active)
